Results on 40 molecules are retold here after PubChem BioAssay (NCATS).

Inconclusive results are not listed. Where a call stands in place of a potency, no number is given. The source made the active and inactive calls. Unless noted, calls follow the shape of the dose curve; as a rule, active = well fitted activation curve with a large enough effect; inconclusive = small, poorly fitted or top-dose-only effect; inactive = flat fitted curve, though single readings scatter. Where a SMILES comes first, the peptide text is derived from it. The star is where a group is joined. Cbz = O=C(OCc1ccccc1)*

Sequence of Cellular tumor antigen p53 (Homo sapiens) (P04637 whole entry, looked up): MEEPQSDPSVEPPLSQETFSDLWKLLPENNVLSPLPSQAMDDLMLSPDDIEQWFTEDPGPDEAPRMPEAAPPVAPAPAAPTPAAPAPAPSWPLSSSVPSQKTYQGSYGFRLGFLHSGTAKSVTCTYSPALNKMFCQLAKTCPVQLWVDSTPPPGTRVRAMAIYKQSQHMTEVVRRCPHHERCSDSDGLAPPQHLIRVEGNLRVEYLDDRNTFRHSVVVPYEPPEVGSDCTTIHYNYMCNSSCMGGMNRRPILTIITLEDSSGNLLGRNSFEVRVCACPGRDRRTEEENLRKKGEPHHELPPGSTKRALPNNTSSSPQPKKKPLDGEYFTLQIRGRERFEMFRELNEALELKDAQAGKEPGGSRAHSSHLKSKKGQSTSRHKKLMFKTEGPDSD

For one assay, the target named is Cellular tumor antigen p53 (Homo sapiens) (UniProt P04637). Briefly: Primary qHTS for small molecule compounds that upregulate eGFP-tagged delta133p53alpha (in C-terminal) cells. (AID 2060324). The following applies: NCI-H358 delta133p53alpha-eGFP (C-terminal tag), GFP fluorescence imaging, 24 h; series mostly up to 57.5 µM. Put shortly:
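C-terminal eGFP-tagged delta133p53alpha NCI-H358 line; dox-induced (100 ng/ml, 24 h) then plated without dox; compounds pinned in titration, 24 h 37 °C/5% CO2; PFA fix, Hoechst nuclei; GFP by LSC.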
`NC1C=CC=C(C(=O)O)C1` (stereo not given): the Potency entry is “inactive”.
Still for that read-out and setting: as for `Fc1ccc(CN(C2=NCCN2)c2c(Cl)cccc2Cl)cc1`, the entry is “inactive”; as for `CNCC[C@H](Oc1ccc(C(F)(F)F)cc1)c1ccccc1`, “inactive”.
The same measure, in the same setting: as for `Cc1cccc(C)c1OCC(C)N` (stereo not given), the entry is “inactive”.
Still for that read-out and setting: as for `CC1CCN(CC[C@H]2CCCN2S(=O)(=O)c2cccc(O)c2)CC1`, the entry is “inactive”; as for `NC(=O)C(=O)O`, “inactive”; as for `O=c1[nH]c2cc([N+](=O)[O-])c([N+](=O)[O-])cc2[nH]c1=O`, “inactive”.
On to `Nn1nnc2ccccc21`, for which the Potency result was “inactive”.
Same read-out and setting: as for `CCCCCCCCCCCCCCSCC(=O)O`, the entry is “inactive”.
The same measure, in the same setting: as for `Cc1nc(N=Nc2ccc(C(=O)O)cc2)c(COP(=O)(O)O)c(C=O)c1O`, the entry is “inactive”; as for `CN1CCc2cc(Cl)c(O)cc2[C@@H](c2ccccc2)C1`, “inactive”; as for `C[C@@H](CN1CCC(Cc2ccccc2)CC1)[C@@H](O)c1ccc(O)cc1`, “inactive”.
In the case of `CN/C(=C\[N+](=O)[O-])NCCSCc1ccc(CN(C)C)o1`, the Potency entry is “inactive”.
With `Nc1ncnc2c1nc(Sc1ccc(Cl)cc1)n2[C@H]1OC2COP(=O)(O)O[C@@H]2C1O` (stereo not given in full), the Potency entry was “inactive”.
The same measure, in the same setting: the same measure for `CN1CCCC1CCOC(C)(c1ccccc1)c1ccc(Cl)cc1` (stereo not given): “inactive”; for `CN(C)C(N)=NCCC[C@H](N)C(=O)O`: “inactive”.
The same measure, in the same setting: as for `O=C(O)c1cc2cc(Cc3cccnc3)ccc2o1`, the entry is “inactive”; as for `COc1ccc2c(c1)c(CC(=O)O)c(C)n2C(=O)c1ccccc1`, “inactive”.
Still for that read-out and setting: the same measure for `Fc1cccc(/C=N/N=C/c2cccc(F)c2)c1`: “inactive”.
For the molecule `NC/C=C/C(=O)O`, the Potency result is “inactive”.
On the same count and under the same terms, as for `O=c1[nH]c2cc(C(F)(F)F)ccc2n1-c1cc(C(F)(F)F)ccc1O`, the entry is “inactive”; as for `CC(C)(C)[C@]1(O)CCN2C[C@H]3c4ccccc4CCc4cccc(c43)[C@@H]2C1`, “inactive”.
Same read-out and setting: the same measure for `CNc1ncnc2c1ncn2[C@@H]1O[C@H](CO)[C@@H](O)[C@H]1O`: “inactive”; for `O[Si](CCCN1CCCCC1)(c1ccc(F)cc1)C1CCCCC1` (stereo not given): “inactive”; for `CC(CCc1ccc(O)cc1)NCCc1ccc(O)c(O)c1` (stereo not given): “inactive”.
For the molecule `Nc1ccc(N2C(=O)c3ccccc3C2=O)c(Cl)c1`, the Potency result is “inactive”.
As for `CC(C)[C@H](NC(=O)OCc1ccccc1)C(=O)N[C@H](C=O)Cc1ccccc1` (Cbz-Val-Phe-aldehyde), the Potency result was “inactive”.
Still for that read-out and setting: as for `CCN(CC)CC(=O)Nc1c(C)cccc1C`, the entry is “inactive”; as for `CSC(=N)N`, “inactive”.
Still for that read-out and setting: as for `CC(C)C(=O)c1c(C(C)C)nn2ccccc12`, the entry is “inactive”.
The same measure, in the same setting: as for `CC1=C(C(=O)O)N2C(=O)[C@@H](NC(=O)C(N)c3ccccc3)[C@H]2SC1` (stereo not given in full), the entry is “inactive”; as for `Cc1cc(NC2CCCCC2)nc(-n2nc(C)cc2C)n1`, “inactive”.
For the molecule `CC[C@@H](C)[C@H]1O[C@]2(CC[C@H]1C)C[C@@H]1C[C@@H](CC=C(C)[C@@H](O[C@H]3C[C@H](OC)[C@@H](O[C@H]4C[C@H](OC)[C@@H](O)[C@H](C)O4)[C@H](C)O3)[C@@H](C)C=CC=C3CO[C@@H]4[C@H](O)C(C)=C[C@@H](C(=O)O1)[C@]34O)O2`, the Potency result was “inactive”.
Same read-out and setting: the same measure for `CC(=O)Nc1nnc(S(N)(=O)=O)s1`: “inactive”; for `CC(=O)N[C@@H](Cc1c[nH]c2ccccc12)C(=O)OCc1cc(C(F)(F)F)cc(C(F)(F)F)c1`: “inactive”.
The same measure, in the same setting: as for `CCCCC[C@H](CC(=O)NO)C(=O)N[C@H](C(=O)N1CCC[C@H]1CO)C(C)C`, the entry is “inactive”.
Same read-out and setting: the same measure for `CC1(C)CCC(NC(=O)[C@@H](N)CCC(=O)O)CC1`: “inactive”.
`Cn1cc(C(=O)OCC2CCN(CCNS(C)(=O)=O)CC2)c2ccccc21`: the Potency result was “inactive”.
For `Nc1c2c(nc3ccccc13)CCCC2O` (stereo not given), the Potency entry was “inactive”.
On the same count and under the same terms, the same measure for `Cn1cnc2c(NCc3ccccc3)nc(NCCO)nc21`: “inactive”.

For the next assay, the target named is Aldehyde dehydrogenase, mitochondrial (Homo sapiens) (UniProt P05091). Kind of assay: qHTS for Inhibitors of the Aldehyde Dehydrogenase Family (ALDH2) Validation screens (AID 2061302; active = well fitted inhibition curve with a large enough effect; title and protocol of this record describe different tests). To be noted: ALDH inhibition qHTS; series mostly up to 42.6 µM.
With `NC1C=CC=C(C(=O)O)C1` (stereo not given), the Potency result is “inactive”.
Same read-out and setting: the same measure for `Fc1ccc(CN(C2=NCCN2)c2c(Cl)cccc2Cl)cc1`: “inactive”; for `CNCC[C@H](Oc1ccc(C(F)(F)F)cc1)c1ccccc1`: “inactive”; for `Cc1cccc(C)c1OCC(C)N` (stereo not given): “inactive”.
On the same count and under the same terms, the same measure for `CC1CCN(CC[C@H]2CCCN2S(=O)(=O)c2cccc(O)c2)CC1`: “inactive”; for `NC(=O)C(=O)O`: “inactive”; for `O=c1[nH]c2cc([N+](=O)[O-])c([N+](=O)[O-])cc2[nH]c1=O`: “inactive”.
On the same count and under the same terms, the same measure for `Nn1nnc2ccccc21`: “inactive”; for `CCCCCCCCCCCCCCSCC(=O)O`: “inactive”.
Take `Cc1nc(N=Nc2ccc(C(=O)O)cc2)c(COP(=O)(O)O)c(C=O)c1O`: the Potency entry was “inactive”.
The same measure, in the same setting: the same measure for `CN1CCc2cc(Cl)c(O)cc2[C@@H](c2ccccc2)C1`: “inactive”.
Still for that read-out and setting: as for `C[C@@H](CN1CCC(Cc2ccccc2)CC1)[C@@H](O)c1ccc(O)cc1`, the entry is “inactive”; as for `CN/C(=C\[N+](=O)[O-])NCCSCc1ccc(CN(C)C)o1`, “inactive”.
The same measure, in the same setting: the same measure for `Nc1ncnc2c1nc(Sc1ccc(Cl)cc1)n2[C@H]1OC2COP(=O)(O)O[C@@H]2C1O` (stereo not given in full): “inactive”.
For the molecule `CN1CCCC1CCOC(C)(c1ccccc1)c1ccc(Cl)cc1` (stereo not given), the Potency entry is “inactive”.
Same read-out and setting: the same measure for `CN(C)C(N)=NCCC[C@H](N)C(=O)O`: “inactive”; for `O=C(O)c1cc2cc(Cc3cccnc3)ccc2o1`: “inactive”.
On the same count and under the same terms, as for `COc1ccc2c(c1)c(CC(=O)O)c(C)n2C(=O)c1ccccc1`, the entry is “inactive”; as for `Fc1cccc(/C=N/N=C/c2cccc(F)c2)c1`, “inactive”; as for `NC/C=C/C(=O)O`, “inactive”.
Consider `O=c1[nH]c2cc(C(F)(F)F)ccc2n1-c1cc(C(F)(F)F)ccc1O`, for which the Potency entry was “inactive”.
Still for that read-out and setting: as for `CC(C)(C)[C@]1(O)CCN2C[C@H]3c4ccccc4CCc4cccc(c43)[C@@H]2C1`, the entry is “inactive”.
On the same count and under the same terms, as for `CNc1ncnc2c1ncn2[C@@H]1O[C@H](CO)[C@@H](O)[C@H]1O`, the entry is “inactive”; as for `O[Si](CCCN1CCCCC1)(c1ccc(F)cc1)C1CCCCC1` (stereo not given), “inactive”.
On the same count and under the same terms, the same measure for `CC(CCc1ccc(O)cc1)NCCc1ccc(O)c(O)c1` (stereo not given): “inactive”; for `Nc1ccc(N2C(=O)c3ccccc3C2=O)c(Cl)c1`: “inactive”; for `CC(C)[C@H](NC(=O)OCc1ccccc1)C(=O)N[C@H](C=O)Cc1ccccc1` (Cbz-Val-Phe-aldehyde): “inactive”.
For the molecule `CCN(CC)CC(=O)Nc1c(C)cccc1C`, the Potency entry is “inactive”.
Same read-out and setting: as for `CSC(=N)N`, the entry is “inactive”; as for `CC(C)C(=O)c1c(C(C)C)nn2ccccc12`, “inactive”; as for `CC1=C(C(=O)O)N2C(=O)[C@@H](NC(=O)C(N)c3ccccc3)[C@H]2SC1` (stereo not given in full), “inactive”.
Consider `Cc1cc(NC2CCCCC2)nc(-n2nc(C)cc2C)n1`, for which the Potency result was “inactive”.
The same measure, in the same setting: the same measure for `CC[C@@H](C)[C@H]1O[C@]2(CC[C@H]1C)C[C@@H]1C[C@@H](CC=C(C)[C@@H](O[C@H]3C[C@H](OC)[C@@H](O[C@H]4C[C@H](OC)[C@@H](O)[C@H](C)O4)[C@H](C)O3)[C@@H](C)C=CC=C3CO[C@@H]4[C@H](O)C(C)=C[C@@H](C(=O)O1)[C@]34O)O2`: “inactive”.
Take `CC(=O)Nc1nnc(S(N)(=O)=O)s1`: the Potency entry was “inactive”.
On the same count and under the same terms, as for `CC(=O)N[C@@H](Cc1c[nH]c2ccccc12)C(=O)OCc1cc(C(F)(F)F)cc(C(F)(F)F)c1`, the entry is “inactive”.
For `CCCCC[C@H](CC(=O)NO)C(=O)N[C@H](C(=O)N1CCC[C@H]1CO)C(C)C`, the Potency entry is “inactive”.
On the same count and under the same terms, the same measure for `CC1(C)CCC(NC(=O)[C@@H](N)CCC(=O)O)CC1`: “inactive”; for `Cn1cc(C(=O)OCC2CCN(CCNS(C)(=O)=O)CC2)c2ccccc21`: “inactive”; for `Nc1c2c(nc3ccccc13)CCCC2O` (stereo not given): “inactive”.
As for `Cn1cnc2c(NCc3ccccc3)nc(NCCO)nc21`, the Potency entry was “inactive”.
